{
  "source": "PubChem BioAssay",
  "key": {"[1]": {"assay": "antimalarial activity against Dd2 strain (AID 2302;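 active = growth inhibition above 50% at the single 2 µM test dose, taken to imply half-maximal potency below 2 µM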;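 note: 0% = DMSO untreated growth and 100% = chloroquine plus artemisinin killed control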)", "conditions": "P. falciparum Dd2 in RBCs, LDH growth readout, 72 h; at 2 µM; active compounds read high"}, "[2]": {"assay": "human hepatoma cell viability loss – ATP luminescence, cytotoxicity control for P. falciparum antimalarial project, primary screen (AID 2303;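 active = inhibition above 50%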;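 note: 0% = DMSO wells and 100% = digitonin-killed cells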)", "conditions": "HepG2 viability, 24-48 h, at 10 µM, active compounds read high"}, "[3]": {"biological_target": "L-lactate dehydrogenase (Plasmodium falciparum (isolate CDC / Honduras)) (UniProt Q27743)", "sequence (Q27743 whole entry, looked up)": "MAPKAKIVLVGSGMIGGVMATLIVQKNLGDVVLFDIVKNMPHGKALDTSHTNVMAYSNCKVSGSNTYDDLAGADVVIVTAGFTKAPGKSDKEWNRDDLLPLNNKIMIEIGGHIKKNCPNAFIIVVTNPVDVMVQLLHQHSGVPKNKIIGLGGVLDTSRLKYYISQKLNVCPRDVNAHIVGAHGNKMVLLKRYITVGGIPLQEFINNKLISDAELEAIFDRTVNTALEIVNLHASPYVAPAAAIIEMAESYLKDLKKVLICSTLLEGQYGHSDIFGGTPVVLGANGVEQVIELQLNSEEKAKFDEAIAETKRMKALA", "assay": "PfLDH activity inhibition – cell lysate, 3D7 strain, counter-screen for P. falciparum growth inhibition project (AID 2304);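 note: 0% = vehicle and 100% = reference inhibitor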", "conditions": "P. falciparum 3D7 crude extract, LDH APAD/NBT absorbance; at 2 µM; active compounds read high"}, "[4]": {"assay": "inhibition of 3D7 malaria parasite growth – strain 3D7 (AID 2306);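 note: 0% = DMSO wells and 100% = chloroquine plus artemisinin control wells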", "conditions": "P. falciparum 3D7 erythrocytic growth, LDH absorbance, 72 h; at 2 µM; active compounds read high"}, "[5]": {"biological_target": "Calcium-dependent protein kinase 4 (Plasmodium falciparum (isolate 3D7)) (UniProt Q8IBS5)", "sequence (Q8IBS5 whole entry, looked up)": "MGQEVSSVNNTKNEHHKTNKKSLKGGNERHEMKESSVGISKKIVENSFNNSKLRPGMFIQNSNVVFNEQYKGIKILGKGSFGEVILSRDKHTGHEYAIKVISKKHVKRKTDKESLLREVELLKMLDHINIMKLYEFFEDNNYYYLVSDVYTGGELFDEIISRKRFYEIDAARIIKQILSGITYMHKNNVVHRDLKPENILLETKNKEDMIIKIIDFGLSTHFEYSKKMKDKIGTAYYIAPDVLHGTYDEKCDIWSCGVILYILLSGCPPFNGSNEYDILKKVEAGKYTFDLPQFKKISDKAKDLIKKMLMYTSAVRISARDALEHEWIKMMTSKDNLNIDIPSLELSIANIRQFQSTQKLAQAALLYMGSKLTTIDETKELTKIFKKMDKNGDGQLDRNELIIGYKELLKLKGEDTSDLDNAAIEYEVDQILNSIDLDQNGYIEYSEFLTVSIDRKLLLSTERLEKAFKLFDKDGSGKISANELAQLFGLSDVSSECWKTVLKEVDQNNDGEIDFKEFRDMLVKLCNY", "assay": "PfCDPK4 kinase inhibitors, biochemical, TCAMS library (AID 1159588; cut-off not given, nearly all actives have IC50 up to about 0.91 µM)", "conditions": "recombinant PfCDPK4, Kinase-Glo ATP depletion luminescence"}},
  "note": "Values without a mark were called inactive. For some assays here: Measured potencies and affinities stand elsewhere. Activity calls are given as the source filed them. Unless noted, the rule behind the calls is not given here.",
  "data": [
    {"compound": "C[C@@H]1C[C@@H]([C@H](O)CC2CC(=O)NC(=O)C2)C(=O)[C@@H](C)C1", "values": [
      {"measurement": "growth inhibition", "setting": "[1]", "value": "87% (active)"},
      {"measurement": "inhibition", "setting": "[2]", "value": 46, "unit": "%"},
      {"measurement": "inhibition", "setting": "[3]", "value": -5, "unit": "%"},
      {"measurement": "growth inhibition", "setting": "[4]", "value": "96% (active)"},
      {"measurement": "outcome", "setting": "[5]", "value": "inactive"}
    ]}
  ]
}
